Assays:
Assay in all cases: log2 ratio of Biotin-Ahx-Ub-VS probe labelling (fragment/DMSO); higher = less target engagement (more negative = stronger competition), active = hit call of the paper (q ≤ 0.05, log2 ratio ≤ -1)
Conditions in all cases: compound concentration: 200 uM; treatment time: 3 h
USP42 = target: T1, USP42 (UniProt Q9H9J4)
T1 sequence (whole entry): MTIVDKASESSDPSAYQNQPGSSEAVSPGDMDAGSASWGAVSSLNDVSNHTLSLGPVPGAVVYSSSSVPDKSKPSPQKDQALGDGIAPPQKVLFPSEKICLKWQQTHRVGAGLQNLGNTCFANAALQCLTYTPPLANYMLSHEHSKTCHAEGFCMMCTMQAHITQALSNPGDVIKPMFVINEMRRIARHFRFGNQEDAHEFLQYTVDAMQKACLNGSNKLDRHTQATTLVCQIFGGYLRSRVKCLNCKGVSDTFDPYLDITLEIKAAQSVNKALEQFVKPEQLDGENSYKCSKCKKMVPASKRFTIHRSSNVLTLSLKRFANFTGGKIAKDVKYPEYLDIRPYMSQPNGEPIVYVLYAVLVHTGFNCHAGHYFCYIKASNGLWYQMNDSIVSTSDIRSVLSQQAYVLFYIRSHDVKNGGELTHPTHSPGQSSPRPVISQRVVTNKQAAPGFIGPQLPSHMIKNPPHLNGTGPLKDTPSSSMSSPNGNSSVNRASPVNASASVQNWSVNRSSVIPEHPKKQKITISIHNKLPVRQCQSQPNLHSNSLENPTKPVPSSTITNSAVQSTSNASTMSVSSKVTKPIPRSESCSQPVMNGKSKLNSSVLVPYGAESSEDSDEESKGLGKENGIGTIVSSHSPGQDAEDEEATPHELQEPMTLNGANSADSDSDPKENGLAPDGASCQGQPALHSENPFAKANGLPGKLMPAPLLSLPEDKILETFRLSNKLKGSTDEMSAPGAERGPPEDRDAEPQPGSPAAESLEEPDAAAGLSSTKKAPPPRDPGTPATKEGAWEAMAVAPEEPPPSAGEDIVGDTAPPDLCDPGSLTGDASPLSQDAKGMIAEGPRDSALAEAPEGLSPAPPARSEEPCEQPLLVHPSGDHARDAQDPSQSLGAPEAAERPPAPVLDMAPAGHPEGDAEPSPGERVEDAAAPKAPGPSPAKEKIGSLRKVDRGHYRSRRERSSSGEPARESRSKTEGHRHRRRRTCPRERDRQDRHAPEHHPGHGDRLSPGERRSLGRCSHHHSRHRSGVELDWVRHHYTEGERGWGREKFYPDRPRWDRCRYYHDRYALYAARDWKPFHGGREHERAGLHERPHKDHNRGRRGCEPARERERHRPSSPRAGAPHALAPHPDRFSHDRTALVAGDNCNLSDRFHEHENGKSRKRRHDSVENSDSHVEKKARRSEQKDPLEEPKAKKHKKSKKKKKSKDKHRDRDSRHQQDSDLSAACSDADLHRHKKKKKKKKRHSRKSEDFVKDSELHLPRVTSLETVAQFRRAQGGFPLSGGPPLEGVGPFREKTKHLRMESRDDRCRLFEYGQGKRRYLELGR
Method in brief: (§1)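 HEK293T lysate (495 µg per sample, in Tris/CHAPS/IGEPAL buffer with protease inhibitors) was exposed in triplicate for 3 h to fragment at 200 µM or to vehicle, then to Biotin-Ahx-Ub-VS at 0.5 µM final for 1 h. Labelled DUBs were enriched on NeutrAvidin, digested with LysC and trypsin, and analysed by diaPASEF LC-MS/MS. Spectronaut label-free quantities were normalised to the global median, and values are average log2 ratios of fragment over vehicle from an unpaired t-test. Only proteins with ≥2 unique peptides were used.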

USP46 = USP46 (UniProt P62068)
Sequence of USP46 (P62068 whole entry): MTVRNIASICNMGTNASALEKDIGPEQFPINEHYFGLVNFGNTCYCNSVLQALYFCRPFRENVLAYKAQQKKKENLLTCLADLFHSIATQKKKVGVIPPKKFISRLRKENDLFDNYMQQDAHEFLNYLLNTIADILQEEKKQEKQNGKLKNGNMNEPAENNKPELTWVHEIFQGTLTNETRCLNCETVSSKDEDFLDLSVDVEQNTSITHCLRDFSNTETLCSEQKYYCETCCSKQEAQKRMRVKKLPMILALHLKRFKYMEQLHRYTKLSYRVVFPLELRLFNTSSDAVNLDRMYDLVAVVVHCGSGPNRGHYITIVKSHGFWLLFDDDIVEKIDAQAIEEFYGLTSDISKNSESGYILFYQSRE
Method in brief: as §1

USP47 = target: T2, USP47 (UniProt Q96K76)
T2 sequence (whole entry): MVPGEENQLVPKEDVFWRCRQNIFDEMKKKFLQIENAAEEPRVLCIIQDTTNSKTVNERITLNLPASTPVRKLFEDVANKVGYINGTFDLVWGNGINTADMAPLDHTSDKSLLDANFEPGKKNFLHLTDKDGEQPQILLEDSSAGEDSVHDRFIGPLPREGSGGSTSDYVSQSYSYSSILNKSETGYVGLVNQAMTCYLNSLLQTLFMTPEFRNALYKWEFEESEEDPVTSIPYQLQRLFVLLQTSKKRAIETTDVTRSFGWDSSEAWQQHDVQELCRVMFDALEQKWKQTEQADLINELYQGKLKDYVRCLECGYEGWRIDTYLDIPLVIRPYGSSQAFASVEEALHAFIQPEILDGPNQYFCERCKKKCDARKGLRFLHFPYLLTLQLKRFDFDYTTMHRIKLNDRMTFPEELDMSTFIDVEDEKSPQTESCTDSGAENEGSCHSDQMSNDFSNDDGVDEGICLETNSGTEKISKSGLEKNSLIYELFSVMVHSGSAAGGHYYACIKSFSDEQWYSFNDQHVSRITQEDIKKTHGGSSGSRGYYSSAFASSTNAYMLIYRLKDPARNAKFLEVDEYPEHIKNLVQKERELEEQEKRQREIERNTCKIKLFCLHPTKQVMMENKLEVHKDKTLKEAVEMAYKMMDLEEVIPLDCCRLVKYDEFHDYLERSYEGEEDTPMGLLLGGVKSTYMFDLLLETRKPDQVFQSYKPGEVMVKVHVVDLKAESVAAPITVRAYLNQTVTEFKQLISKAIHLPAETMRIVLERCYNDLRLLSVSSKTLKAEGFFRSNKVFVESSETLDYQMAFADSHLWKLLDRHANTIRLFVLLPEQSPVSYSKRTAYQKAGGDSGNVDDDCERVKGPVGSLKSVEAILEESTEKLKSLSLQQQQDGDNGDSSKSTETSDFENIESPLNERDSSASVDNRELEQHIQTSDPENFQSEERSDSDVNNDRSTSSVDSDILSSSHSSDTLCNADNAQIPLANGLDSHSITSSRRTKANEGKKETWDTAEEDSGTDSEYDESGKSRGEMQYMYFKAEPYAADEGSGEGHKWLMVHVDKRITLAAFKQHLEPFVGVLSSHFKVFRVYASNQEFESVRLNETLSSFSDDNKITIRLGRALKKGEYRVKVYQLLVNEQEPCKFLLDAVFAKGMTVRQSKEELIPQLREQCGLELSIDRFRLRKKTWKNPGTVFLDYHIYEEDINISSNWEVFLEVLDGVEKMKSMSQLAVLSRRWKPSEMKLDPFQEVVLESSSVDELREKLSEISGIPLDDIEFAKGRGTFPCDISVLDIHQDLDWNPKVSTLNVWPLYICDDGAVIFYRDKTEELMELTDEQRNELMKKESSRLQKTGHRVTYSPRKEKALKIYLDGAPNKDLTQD
Method in brief: as §1

USP48 = target: T3, USP48 (UniProt Q86UV5)
T3 sequence (whole entry): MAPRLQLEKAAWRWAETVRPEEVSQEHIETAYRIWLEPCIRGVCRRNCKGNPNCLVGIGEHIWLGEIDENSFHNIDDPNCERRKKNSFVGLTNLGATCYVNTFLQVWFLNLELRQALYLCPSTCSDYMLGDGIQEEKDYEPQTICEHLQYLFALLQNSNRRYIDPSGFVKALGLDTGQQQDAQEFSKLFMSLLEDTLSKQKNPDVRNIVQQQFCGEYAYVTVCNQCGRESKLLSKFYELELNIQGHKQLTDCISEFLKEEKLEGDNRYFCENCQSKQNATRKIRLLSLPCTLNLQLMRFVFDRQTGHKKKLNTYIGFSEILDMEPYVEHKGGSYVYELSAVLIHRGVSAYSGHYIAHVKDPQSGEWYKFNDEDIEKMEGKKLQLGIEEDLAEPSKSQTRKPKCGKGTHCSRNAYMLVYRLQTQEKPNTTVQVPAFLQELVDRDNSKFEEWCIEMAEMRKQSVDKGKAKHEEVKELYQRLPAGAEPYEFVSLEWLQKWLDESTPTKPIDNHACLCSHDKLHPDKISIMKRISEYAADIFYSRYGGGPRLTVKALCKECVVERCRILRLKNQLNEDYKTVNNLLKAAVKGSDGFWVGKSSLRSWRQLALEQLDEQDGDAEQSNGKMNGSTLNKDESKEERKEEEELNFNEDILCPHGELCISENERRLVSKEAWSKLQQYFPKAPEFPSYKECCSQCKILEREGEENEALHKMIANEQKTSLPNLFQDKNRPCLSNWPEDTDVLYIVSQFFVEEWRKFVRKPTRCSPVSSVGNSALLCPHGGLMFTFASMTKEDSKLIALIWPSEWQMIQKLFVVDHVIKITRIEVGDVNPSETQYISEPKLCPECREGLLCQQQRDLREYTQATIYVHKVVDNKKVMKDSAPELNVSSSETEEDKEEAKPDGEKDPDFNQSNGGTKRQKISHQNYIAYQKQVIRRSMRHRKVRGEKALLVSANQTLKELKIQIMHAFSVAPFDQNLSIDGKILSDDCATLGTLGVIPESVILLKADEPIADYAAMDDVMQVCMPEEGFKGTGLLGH
Method in brief: as §1

USP5 = target: T4, USP5 (UniProt P45974)
T4 sequence (whole entry): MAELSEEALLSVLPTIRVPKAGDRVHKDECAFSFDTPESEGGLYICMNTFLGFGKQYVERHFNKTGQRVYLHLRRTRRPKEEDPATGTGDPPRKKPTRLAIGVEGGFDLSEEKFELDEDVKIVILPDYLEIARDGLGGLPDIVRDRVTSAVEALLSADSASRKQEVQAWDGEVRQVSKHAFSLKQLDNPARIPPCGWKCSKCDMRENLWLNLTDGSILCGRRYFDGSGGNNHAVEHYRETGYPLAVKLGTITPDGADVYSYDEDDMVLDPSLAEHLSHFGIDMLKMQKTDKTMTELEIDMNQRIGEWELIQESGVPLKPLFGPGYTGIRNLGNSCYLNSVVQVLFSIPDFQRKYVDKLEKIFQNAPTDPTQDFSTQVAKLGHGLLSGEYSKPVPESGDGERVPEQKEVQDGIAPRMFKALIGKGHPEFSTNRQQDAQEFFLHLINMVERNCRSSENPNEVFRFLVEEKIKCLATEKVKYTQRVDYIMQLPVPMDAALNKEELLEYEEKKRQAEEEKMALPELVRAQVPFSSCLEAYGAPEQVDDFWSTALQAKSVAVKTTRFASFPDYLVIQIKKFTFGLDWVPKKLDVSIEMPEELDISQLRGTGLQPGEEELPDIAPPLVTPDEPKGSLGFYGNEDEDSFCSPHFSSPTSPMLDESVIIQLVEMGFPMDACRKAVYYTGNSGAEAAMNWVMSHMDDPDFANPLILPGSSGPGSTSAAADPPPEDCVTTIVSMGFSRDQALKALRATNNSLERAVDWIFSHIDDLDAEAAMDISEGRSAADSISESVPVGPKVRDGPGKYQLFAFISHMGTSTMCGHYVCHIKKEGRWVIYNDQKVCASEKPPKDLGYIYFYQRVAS
Method in brief: as §1

USP54 = USP54 (UniProt Q70EL1)
Method in brief: as §1

USP7 = USP7 (UniProt Q93009)
Sequence of USP7 (Q93009 whole entry, looked up): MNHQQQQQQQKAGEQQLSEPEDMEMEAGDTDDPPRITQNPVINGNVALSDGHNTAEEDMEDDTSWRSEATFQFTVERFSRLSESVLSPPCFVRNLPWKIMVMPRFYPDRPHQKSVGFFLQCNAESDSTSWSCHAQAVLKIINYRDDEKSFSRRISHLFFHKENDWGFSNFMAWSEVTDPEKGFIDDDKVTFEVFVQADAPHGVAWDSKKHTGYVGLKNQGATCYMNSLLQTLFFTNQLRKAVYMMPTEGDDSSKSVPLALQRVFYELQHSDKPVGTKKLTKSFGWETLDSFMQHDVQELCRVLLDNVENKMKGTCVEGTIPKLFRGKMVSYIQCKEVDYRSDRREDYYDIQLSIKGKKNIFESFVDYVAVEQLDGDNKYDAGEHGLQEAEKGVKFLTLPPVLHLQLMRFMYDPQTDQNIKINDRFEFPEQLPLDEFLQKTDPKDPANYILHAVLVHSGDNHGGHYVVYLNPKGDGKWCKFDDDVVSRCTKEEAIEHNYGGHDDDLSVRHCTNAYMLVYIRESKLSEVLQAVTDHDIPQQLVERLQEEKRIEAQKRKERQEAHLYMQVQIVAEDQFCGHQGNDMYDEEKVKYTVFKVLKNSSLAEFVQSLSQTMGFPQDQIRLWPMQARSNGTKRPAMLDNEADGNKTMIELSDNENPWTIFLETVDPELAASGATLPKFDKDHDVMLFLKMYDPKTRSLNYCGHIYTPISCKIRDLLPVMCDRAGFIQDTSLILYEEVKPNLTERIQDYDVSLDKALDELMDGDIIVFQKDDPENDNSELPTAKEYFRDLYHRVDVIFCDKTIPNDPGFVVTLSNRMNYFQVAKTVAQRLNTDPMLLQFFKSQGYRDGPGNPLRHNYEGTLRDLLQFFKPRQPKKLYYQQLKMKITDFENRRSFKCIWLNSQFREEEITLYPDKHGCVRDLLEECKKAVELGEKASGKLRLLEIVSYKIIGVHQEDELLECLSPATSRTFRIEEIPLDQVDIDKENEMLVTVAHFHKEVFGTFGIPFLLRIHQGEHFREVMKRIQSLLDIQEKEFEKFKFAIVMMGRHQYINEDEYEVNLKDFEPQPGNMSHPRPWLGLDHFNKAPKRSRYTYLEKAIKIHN
Method in brief: as §1

USP8 = target: T5, USP8 (UniProt P40818)
T5 sequence (whole entry): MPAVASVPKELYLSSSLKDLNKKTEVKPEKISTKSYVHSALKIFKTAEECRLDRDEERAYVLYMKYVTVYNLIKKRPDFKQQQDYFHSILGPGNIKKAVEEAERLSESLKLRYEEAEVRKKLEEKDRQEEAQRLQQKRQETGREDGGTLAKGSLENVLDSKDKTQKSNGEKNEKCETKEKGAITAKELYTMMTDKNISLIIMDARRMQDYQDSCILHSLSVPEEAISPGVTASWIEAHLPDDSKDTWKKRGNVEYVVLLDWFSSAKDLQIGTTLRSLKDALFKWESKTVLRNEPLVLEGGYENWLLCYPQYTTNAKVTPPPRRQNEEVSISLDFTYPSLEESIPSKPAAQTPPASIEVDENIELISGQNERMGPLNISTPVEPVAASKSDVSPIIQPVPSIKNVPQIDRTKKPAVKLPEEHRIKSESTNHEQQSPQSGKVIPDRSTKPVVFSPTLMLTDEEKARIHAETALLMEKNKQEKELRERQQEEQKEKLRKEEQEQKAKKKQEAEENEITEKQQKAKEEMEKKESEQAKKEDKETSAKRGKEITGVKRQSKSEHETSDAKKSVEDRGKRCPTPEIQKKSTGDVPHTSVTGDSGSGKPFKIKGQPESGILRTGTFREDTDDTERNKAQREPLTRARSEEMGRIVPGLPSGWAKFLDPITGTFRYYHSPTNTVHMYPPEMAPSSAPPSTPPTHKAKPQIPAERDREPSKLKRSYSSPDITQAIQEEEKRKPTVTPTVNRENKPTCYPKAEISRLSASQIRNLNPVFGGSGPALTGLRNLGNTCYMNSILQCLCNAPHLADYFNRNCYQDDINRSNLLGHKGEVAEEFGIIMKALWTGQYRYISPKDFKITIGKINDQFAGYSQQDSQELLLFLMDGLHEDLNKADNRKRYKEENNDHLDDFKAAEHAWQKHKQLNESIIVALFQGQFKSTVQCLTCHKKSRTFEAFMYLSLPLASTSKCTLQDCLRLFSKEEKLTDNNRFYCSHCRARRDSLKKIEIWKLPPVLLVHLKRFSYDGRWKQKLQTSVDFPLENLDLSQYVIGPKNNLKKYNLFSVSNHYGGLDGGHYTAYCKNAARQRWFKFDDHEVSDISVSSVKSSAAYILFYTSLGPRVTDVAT
Method in brief: as §1

USP9X = USP9X (UniProt Q93008)
Sequence of USP9X (Q93008 whole entry): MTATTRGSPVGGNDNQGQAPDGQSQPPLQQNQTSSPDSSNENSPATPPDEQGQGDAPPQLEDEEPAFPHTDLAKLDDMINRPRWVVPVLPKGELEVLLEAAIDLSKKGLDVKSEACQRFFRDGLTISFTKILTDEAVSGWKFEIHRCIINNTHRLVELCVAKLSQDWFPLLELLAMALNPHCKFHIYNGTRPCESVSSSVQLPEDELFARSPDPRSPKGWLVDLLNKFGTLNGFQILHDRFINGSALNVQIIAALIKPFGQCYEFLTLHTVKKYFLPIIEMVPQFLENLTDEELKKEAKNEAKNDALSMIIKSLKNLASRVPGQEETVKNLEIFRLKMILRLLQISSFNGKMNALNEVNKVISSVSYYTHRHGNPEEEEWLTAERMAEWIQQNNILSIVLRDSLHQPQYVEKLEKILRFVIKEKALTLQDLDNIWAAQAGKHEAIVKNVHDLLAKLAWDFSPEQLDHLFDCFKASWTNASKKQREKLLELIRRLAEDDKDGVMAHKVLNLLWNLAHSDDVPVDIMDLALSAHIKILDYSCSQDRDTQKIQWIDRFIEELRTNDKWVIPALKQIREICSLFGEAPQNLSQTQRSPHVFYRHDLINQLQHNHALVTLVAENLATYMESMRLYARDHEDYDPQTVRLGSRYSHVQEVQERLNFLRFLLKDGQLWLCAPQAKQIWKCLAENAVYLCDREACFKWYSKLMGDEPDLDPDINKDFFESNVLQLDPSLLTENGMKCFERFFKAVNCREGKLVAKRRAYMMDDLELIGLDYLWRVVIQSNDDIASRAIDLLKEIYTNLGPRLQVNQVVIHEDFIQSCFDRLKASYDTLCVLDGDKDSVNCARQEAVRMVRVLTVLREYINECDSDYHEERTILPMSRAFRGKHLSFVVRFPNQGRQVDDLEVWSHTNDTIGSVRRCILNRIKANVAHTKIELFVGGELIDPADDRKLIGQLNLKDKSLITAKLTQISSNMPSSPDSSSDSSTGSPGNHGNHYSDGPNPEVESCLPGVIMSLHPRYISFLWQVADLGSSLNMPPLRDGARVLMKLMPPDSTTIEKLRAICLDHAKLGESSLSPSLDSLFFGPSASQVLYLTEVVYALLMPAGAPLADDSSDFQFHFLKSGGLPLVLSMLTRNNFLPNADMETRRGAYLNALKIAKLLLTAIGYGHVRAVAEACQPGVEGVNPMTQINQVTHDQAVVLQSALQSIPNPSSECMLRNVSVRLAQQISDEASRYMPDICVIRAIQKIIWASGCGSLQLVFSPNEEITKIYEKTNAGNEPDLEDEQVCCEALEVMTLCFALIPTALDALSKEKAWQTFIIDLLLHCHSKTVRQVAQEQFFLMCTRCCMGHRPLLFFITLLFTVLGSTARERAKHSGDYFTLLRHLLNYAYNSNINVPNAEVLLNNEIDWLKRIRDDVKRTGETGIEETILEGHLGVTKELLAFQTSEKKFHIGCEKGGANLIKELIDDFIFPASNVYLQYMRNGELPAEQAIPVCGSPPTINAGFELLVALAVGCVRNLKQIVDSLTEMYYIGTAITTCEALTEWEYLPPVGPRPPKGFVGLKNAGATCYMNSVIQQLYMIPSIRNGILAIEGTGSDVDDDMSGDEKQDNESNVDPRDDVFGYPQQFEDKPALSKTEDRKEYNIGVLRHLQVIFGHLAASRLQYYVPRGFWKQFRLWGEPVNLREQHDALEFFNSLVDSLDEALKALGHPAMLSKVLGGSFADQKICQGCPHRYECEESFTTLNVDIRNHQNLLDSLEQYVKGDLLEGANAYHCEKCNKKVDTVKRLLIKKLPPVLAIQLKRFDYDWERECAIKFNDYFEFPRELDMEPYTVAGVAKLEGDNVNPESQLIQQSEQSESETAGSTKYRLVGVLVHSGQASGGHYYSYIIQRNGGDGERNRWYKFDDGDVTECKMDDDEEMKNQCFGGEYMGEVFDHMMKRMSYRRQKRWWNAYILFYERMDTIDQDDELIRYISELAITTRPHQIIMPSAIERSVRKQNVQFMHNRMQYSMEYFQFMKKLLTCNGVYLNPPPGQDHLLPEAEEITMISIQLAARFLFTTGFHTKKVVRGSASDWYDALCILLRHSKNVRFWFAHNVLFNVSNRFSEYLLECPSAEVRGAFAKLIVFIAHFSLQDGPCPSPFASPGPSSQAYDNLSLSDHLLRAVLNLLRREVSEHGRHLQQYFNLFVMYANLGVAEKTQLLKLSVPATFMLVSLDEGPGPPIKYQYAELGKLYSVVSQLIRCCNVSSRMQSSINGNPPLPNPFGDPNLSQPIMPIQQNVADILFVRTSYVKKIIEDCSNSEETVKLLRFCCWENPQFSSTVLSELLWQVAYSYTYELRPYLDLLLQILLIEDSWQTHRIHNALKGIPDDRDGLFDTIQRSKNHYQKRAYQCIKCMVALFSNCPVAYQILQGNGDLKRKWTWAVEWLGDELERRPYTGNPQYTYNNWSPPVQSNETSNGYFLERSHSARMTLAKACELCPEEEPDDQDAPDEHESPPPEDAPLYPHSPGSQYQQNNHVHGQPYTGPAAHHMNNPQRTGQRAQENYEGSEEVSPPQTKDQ
Method in brief: as §1

UniProt O00487 = target: UniProt O00487
Sequence of UniProt O00487 (O00487 whole entry): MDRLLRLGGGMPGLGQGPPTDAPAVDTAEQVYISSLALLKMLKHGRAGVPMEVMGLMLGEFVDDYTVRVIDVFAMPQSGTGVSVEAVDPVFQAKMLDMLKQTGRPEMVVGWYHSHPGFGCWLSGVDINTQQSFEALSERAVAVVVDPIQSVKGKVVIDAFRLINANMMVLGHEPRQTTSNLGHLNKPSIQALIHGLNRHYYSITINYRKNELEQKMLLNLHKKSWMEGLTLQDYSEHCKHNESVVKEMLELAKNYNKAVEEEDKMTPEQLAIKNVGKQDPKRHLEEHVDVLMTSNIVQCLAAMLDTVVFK
Method in brief: as §1

Measured: log2 ratio of Biotin-Ahx-Ub-VS probe labelling

O=C(CCl)Nc1ccc(Cl)c(F)c1
inactive: USP42 -0.0407 | USP46 -0.231 | USP47 -0.798 | USP48 -0.731 | USP5 -0.223 | USP54 -0.268 | USP7 -0.646 | USP8 -0.207 | USP9X -0.282 | UniProt O00487 -0.0232

From the supplement of paper PMC11732987, “Enantioselective OTUD7B fragment discovery through chemoproteomics screening and high-throughput optimisation” (Communications Chemistry, 2025)
